Records with an inconclusive call do not appear. The source made the active and inactive calls. How the source made its calls, unless noted: active means hit-call score of the fitted dose curve at least 0.9, where 1 is the maximum; inactive means score below 0.9.
Experiments:
[1] = target: Paired box protein Pax-6 (Homo sapiens) (UniProt P26367); assay: ATG_Pax6_CIS: Attagene CIS-FACTORIAL HepG2 Assay for human Paired Box 6 (PAX6) (AID 2282956); settings: HepG2 CIS-FACTORIAL PAX6 reporter transcription, RNA readout; actives raise or lower the signal
Procedure, shortened: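 Readout: reporter transcript fluorescence after RT-PCR and capillary electrophoresis. Cells: HepG2, transiently transfected with cis-regulated MRTUs. Exposure 24 h. Gain or loss of signal fitted bidirectionally relative to DMSO.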

[2] = ATG_PXRE_CIS: Attagene CIS-FACTORIAL HepG2 Assay for human Pregnane X Receptor Element (PXRE) (AID 2282957); settings: HepG2 Attagene CIS-FACTORIAL PXRE reporter, mRNA; actives raise or lower the signal
Procedure, shortened: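 Bidirectional activity, baselined to DMSO, derived from reporter mRNA fluorescence (RT-PCR plus capillary electrophoresis) in HepG2 cells bearing cis-promoter reporter units, 24 h exposure.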

[3] = ATG_PPRE_CIS: Attagene CIS-FACTORIAL HepG2 Assay for human Peroxisome Proliferator-activated Response Element (PPRE) (AID 2282958); settings: HepG2 PPRE cis-element reporter, Attagene transcription factor profiling; actives raise or lower the signal
Procedure, shortened: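 Read-out: fluorescent reporter mRNA fragments resolved by capillary electrophoresis after RT-PCR. HepG2 cells carried transiently transfected PPRE-driven cis reporter constructs and were dosed for 24 h; gain or loss of signal fitted relative to DMSO.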

[4] = ATG_RORE_CIS: Attagene CIS-FACTORIAL HepG2 Assay for human RAR-related Orphan Receptor Element (RORE) (AID 2282959); settings: HepG2 Attagene cis-factorial RORE reporter, mRNA; actives raise or lower the signal
Procedure, shortened: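 Readout: fluorescent reporter mRNA by RT-PCR plus capillary electrophoresis, 24 h after dosing transfected HepG2 cells. Endogenous transcription factor activity on a cis promoter element is measured. Gain or loss of signal fitted against DMSO.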

[5] = ATG_Sox_CIS: Attagene CIS-FACTORIAL HepG2 Assay for human SRY-box transcription factor (SOX) (AID 2282960); settings: HepG2 Attagene cis-factorial SOX reporter, mRNA; actives raise or lower the signal
Procedure, shortened: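 Read-out: fluorescent RT-PCR products of SOX1-linked reporter transcripts resolved by capillary electrophoresis, fitted bidirectionally against DMSO. Transiently transfected HepG2 cells, 24 h after chemical exposure, endogenous transcription factor activity.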

[6] = target: Transcription factor Sp1 (Homo sapiens) (UniProt P08047); assay: ATG_Sp1_CIS: Attagene CIS-FACTORIAL HepG2 Assay for human Specificity Protein 1 (Sp1) (AID 2282961); settings: HepG2 Sp1 cis-reporter transcription, actives raise or lower the signal
Procedure, shortened: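 Read-out: fluorescence of 6-FAM-labeled, HpaI-digested RT-PCR products separated by capillary electrophoresis. HepG2 cells carried transfected cis-element reporter units and were exposed to chemicals for 24 h; gain or loss of signal fitted relative to DMSO.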

[7] = ATG_SREBP_CIS: Attagene CIS-FACTORIAL HepG2 Assay for human Sterol Regulatory Element Binding (SREBP) (AID 2282962); settings: HepG2 Attagene cis-factorial SREBP reporter, mRNA; actives raise or lower the signal
Procedure, shortened: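 Readout: fluorescent reporter-transcript peaks resolved by capillary electrophoresis after RT-PCR. Cells were human HepG2 carrying transfected cis-promoter reporter constructs, dosed for 24 h. Gain or loss of signal was fitted against DMSO controls.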

[8] = target: Signal transducer and activator of transcription 3 (Homo sapiens) (UniProt P40763); assay: ATG_STAT3_CIS: Attagene CIS-FACTORIAL HepG2 Assay for human Signal Transducer and Activator of Transcription 3 (STAT3) (AID 2282963); settings: HepG2, Attagene cis-factorial STAT3 reporter transcription; actives raise or lower the signal
Procedure, shortened: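 Uses human liver HepG2 transiently carrying cis-regulated reporter transcription units. Following 24 h dosing, reporter mRNA induction was detected by RT-PCR and capillary electrophoresis, analysed bidirectionally versus DMSO.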

[9] = ATG_TA_CIS: Attagene CIS-FACTORIAL HepG2 Assay for human TA Basal Promoter (AID 2282964); settings: HepG2 Attagene CIS-factorial TA basal promoter reporter; actives raise or lower the signal
Procedure, shortened: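 Transfected HepG2, 24 h compound exposure; RNA → RT-PCR → FAM primer extension → HpaI cut → CE fluorescence. Gain/loss-of-signal fitted against DMSO negative control. Background-control readout.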

[10] = ATG_TAL_CIS: Attagene CIS-FACTORIAL HepG2 Assay for human TAL Basal Promoter (AID 2282966); settings: HepG2 Attagene cis-factorial TAL promoter reporter; actives raise or lower the signal;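 further: background control endpoint measuring basal TAL promoter reporter mRNA not a specific factor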
Procedure, shortened: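 Human hepatoma HepG2 cells, transfected with promoter-regulated reporter units, were treated 24 h. Reporter transcript levels, measured through RT-PCR and capillary electrophoresis, were fitted for gain or loss relative to DMSO.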

[11] = ATG_TGFb_CIS: Attagene CIS-FACTORIAL HepG2 Assay for human Transforming Growth Factor (TGF) (AID 2282967); settings: HepG2 Attagene CIS TGFb reporter, mRNA transcription; actives raise or lower the signal
Procedure, shortened: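 Readout: fluorescently labeled reporter cDNA fragments resolved by capillary electrophoresis after RT-PCR. Transfected HepG2 cells dosed for 24 h; endogenous TF activity at TGFB1-linked cis element; gain or loss fitted relative to DMSO.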

[12] = target: Nuclear receptor subfamily 1 group I member 3 (Homo sapiens) (UniProt Q14994); assay: ATG_CAR_TRANS: Attagene TRANS-FACTORIAL HepG2 Assay for human Constitutive Androstane Receptor (CAR) (AID 2282969; active means hit-call score of the fitted dose curve at least 0.9, where 1 is the maximum;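 further: activators raise reporter mRNA above DMSO so AC50 marks induction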); settings: HepG2 Attagene TRANS-FACTORIAL CAR reporter
Procedure, shortened: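 Steps: transient transfection of HepG2 with multiple GAL4-UAS reporter units; 24 h compound incubation; RNA isolation, RT-PCR, 6-FAM primer extension, HpaI digest; capillary electrophoresis. Gain-of-signal relative to DMSO negative control.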

[13] = target: Steroid hormone receptor ERR1 (Homo sapiens) (UniProt P11474); assay: ATG_ERRa_TRANS: Attagene TRANS-FACTORIAL HepG2 Assay for human Estrogen-Related Receptor alpha (ERRa) (AID 2282971; active means hit-call score of the fitted dose curve at least 0.9, where 1 is the maximum); settings: HepG2 Attagene TRANS reporter, ERRa transactivation
Procedure, shortened: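 Signal gain relative to DMSO for an ERRa-Gal4 chimeric receptor, read as reporter mRNA by RT-PCR/capillary electrophoresis. Human HepG2 liver cells, transient multiplex reporter transfection, 24 h chemical exposure.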

[14] = ATG_GAL4_TRANS: Attagene TRANS-FACTORIAL HepG2 Assay for GAL4 (Internal Marker) (AID 2282976; active means hit-call score of the fitted dose curve at least 0.9, where 1 is the maximum); settings: HepG2 Attagene TRANS GAL4 internal marker reporter
Procedure, shortened: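 Liver HepG2 line bearing multiplexed GAL4-UAS reporter constructs; 24 h chemical treatment. Transcripts were quantified as fluorescent fragments on capillary electrophoresis after RT-PCR and HpaI cut, with activity fitted upward from DMSO.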

[15] = target: Estrogen-related receptor gamma (Homo sapiens) (UniProt P62508); assay: ATG_ERRg_TRANS: Attagene TRANS-FACTORIAL HepG2 Assay for human Estrogen-Related Receptor gamma (ERRg) (AID 2282977; active means hit-call score of the fitted dose curve at least 0.9, where 1 is the maximum;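 further: hits increase reporter signal over DMSO so potencies reflect activators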); settings: HepG2 Attagene TRANS reporter, ERRg transactivation
Procedure, shortened: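 Exogenous NR-Gal4 chimera activity was assessed in HepG2 cells bearing transfected GAL4-UAS reporters. After 24 h dosing, total RNA underwent RT-PCR, fluorescent primer extension and HpaI digestion before capillary electrophoresis, with gain of signal scored against DMSO.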

[16] = ATG_TCF_b_cat_CIS: Attagene CIS-FACTORIAL HepG2 Assay for human T-Cell-Factor with beta-catenin (TCF/b-cat) (AID 2282965); settings: HepG2 TCF/beta-catenin cis-reporter transcription, actives raise or lower the signal
Procedure, shortened: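 Using capillary electrophoresis as the read-out, labelled reporter cDNA fragments from transiently transfected HepG2 were sized and quantified. Exposure lasted 24 hours; activity in either direction was referenced to DMSO.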

[17] = target: Estrogen receptor (Homo sapiens) (UniProt P03372); assay: ATG_ERa_TRANS: Attagene TRANS-FACTORIAL HepG2 Assay for human Estrogen Receptor alpha (ERa) (AID 2282970; active means hit-call score of the fitted dose curve at least 0.9, where 1 is the maximum); settings: HepG2 Attagene TRANS ERa GAL4 reporter, mRNA
Procedure, shortened: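 Signal derives from fluorescence of labelled reporter PCR fragments separated by capillary electrophoresis. HepG2 cells transiently carrying multiple GAL4-UAS reporter units were treated 24 hours, and induction above DMSO baseline was fitted as activity.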

[18] = target: X-box-binding protein 1 (Homo sapiens) (UniProt P17861); assay: ATG_Xbp1_CIS: Attagene CIS-FACTORIAL HepG2 Assay for human X-box Binding Protein 1 (XBP1) (AID 2282972); settings: HepG2 XBP1 cis-element reporter, Attagene multiplex; actives raise or lower the signal
Procedure, shortened: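 Read-out: fluorescent reporter mRNA fragments resolved by capillary electrophoresis after RT-PCR. Human HepG2 liver cells carried transfected cis-promoter reporter units and were exposed to chemicals for 24 hours. Gain or loss of signal fitted relative to DMSO baseline.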

[19] = ATG_VDRE_CIS: Attagene CIS-FACTORIAL HepG2 Assay for human Vitamin D Receptor Element (VDRE) (AID 2282968); settings: HepG2 VDRE cis-reporter transcription, actives raise or lower the signal
Procedure, shortened: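 Transfected HepG2 reporter cells, chemical treatment 24 h. RNA isolated, cDNA amplified with reporter-specific primers, products analysed by capillary electrophoresis. Endpoint fitted in both directions versus DMSO.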

[20] = ATG_M_19_TRANS: Attagene TRANS-FACTORIAL HepG2 Assay for M19 Transcription Factor (Internal Marker) (AID 2282974; active means hit-call score of the fitted dose curve at least 0.9, where 1 is the maximum); settings: HepG2 Attagene TRANS-FACTORIAL M19 internal marker reporter
Procedure, shortened: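 24 h chemical exposure of transiently transfected HepG2 (MRTU library). RNA → oligo(dT) RT → PCR → 6-FAM labelling → HpaI cut → CE fluorescence. Positive-direction fit vs DMSO baseline; background internal-marker readout.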

Measured: AC50

Chain of Signal transducer and activator of transcription 3 (Homo sapiens) (P40763 whole entry, looked up): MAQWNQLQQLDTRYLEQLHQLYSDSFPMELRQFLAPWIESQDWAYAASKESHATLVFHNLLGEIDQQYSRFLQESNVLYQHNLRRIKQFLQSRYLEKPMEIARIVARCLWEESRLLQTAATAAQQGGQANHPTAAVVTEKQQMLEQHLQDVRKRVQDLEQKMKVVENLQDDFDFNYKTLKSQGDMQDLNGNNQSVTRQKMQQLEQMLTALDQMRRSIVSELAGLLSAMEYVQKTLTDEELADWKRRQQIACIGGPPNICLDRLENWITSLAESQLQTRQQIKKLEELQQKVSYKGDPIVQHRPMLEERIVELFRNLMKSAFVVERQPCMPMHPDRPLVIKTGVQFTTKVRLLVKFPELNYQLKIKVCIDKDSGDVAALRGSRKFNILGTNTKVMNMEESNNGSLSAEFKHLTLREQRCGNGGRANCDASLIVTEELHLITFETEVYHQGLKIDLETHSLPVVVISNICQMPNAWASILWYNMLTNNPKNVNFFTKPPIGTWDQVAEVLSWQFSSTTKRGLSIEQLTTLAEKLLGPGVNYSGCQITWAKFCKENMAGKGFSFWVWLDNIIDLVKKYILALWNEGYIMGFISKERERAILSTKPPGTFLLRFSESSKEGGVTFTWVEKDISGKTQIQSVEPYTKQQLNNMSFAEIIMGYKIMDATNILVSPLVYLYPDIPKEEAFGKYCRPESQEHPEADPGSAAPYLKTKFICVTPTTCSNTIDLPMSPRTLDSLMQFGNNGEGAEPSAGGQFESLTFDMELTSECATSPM
Chain of X-box-binding protein 1 (Homo sapiens) (P17861 whole entry, looked up, the tested form may be a part): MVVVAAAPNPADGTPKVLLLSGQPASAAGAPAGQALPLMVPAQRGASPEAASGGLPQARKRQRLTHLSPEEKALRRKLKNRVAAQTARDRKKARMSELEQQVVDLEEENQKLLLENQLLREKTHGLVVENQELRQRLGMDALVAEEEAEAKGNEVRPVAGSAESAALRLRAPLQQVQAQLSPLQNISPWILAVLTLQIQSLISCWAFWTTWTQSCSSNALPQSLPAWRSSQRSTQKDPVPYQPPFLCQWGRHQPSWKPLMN
Chain of Nuclear receptor subfamily 1 group I member 3 (Homo sapiens) (Q14994 whole entry, looked up, the tested form may be a part): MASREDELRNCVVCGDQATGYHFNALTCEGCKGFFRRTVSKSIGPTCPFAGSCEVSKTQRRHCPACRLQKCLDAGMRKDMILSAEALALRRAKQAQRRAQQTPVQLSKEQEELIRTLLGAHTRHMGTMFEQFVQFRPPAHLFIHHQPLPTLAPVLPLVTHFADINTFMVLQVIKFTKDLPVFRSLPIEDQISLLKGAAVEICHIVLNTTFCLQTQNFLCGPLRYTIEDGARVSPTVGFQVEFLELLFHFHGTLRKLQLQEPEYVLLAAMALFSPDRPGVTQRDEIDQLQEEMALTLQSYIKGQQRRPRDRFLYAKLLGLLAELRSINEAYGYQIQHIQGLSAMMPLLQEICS
Chain of Estrogen-related receptor gamma (Homo sapiens) (P62508 whole entry, looked up, the tested form may be a part): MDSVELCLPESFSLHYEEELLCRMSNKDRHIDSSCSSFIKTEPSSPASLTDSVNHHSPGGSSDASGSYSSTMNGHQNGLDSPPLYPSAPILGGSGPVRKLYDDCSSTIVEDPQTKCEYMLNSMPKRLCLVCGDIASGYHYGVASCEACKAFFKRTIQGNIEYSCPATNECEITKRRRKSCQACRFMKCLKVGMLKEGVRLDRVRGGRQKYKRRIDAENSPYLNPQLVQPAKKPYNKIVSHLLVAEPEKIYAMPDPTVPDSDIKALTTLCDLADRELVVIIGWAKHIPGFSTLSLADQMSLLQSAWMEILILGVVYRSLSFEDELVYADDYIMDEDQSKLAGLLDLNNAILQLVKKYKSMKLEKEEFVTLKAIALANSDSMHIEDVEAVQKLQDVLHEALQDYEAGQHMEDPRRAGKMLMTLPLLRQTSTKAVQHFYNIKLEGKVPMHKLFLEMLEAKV
Chain of Transcription factor Sp1 (Homo sapiens) (P08047 whole entry, looked up): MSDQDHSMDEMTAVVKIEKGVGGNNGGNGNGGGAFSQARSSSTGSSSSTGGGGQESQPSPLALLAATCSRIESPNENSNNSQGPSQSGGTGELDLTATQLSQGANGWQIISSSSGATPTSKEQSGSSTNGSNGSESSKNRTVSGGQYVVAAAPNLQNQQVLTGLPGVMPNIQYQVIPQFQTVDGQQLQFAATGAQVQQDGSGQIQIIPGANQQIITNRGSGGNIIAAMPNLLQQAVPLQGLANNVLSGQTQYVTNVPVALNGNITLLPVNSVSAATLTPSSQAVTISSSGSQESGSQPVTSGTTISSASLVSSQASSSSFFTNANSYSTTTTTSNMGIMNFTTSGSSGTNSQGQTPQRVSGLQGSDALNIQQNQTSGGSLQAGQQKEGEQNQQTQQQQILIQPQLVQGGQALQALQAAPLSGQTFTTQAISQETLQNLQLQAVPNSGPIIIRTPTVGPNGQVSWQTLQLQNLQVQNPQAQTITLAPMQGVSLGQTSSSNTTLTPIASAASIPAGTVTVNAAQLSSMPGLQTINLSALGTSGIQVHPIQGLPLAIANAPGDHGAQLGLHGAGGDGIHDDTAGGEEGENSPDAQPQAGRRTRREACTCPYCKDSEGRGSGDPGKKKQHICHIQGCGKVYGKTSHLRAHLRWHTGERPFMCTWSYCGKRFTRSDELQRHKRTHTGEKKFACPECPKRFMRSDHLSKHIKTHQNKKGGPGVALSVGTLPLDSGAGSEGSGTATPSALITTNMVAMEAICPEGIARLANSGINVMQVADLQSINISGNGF
Chain of Paired box protein Pax-6 (Homo sapiens) (P26367 whole entry, looked up): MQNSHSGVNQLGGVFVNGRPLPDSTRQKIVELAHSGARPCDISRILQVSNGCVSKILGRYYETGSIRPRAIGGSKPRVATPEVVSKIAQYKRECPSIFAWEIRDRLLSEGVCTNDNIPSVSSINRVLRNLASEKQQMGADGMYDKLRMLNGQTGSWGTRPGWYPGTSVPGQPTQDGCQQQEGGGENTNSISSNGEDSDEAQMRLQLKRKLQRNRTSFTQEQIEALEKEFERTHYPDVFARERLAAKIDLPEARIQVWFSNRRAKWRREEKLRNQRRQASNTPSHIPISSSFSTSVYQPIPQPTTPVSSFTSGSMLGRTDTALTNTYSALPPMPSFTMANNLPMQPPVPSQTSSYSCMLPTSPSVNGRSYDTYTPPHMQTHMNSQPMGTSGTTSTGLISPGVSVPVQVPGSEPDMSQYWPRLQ
Chain of Steroid hormone receptor ERR1 (Homo sapiens) (P11474 whole entry, looked up, the tested form may be a part): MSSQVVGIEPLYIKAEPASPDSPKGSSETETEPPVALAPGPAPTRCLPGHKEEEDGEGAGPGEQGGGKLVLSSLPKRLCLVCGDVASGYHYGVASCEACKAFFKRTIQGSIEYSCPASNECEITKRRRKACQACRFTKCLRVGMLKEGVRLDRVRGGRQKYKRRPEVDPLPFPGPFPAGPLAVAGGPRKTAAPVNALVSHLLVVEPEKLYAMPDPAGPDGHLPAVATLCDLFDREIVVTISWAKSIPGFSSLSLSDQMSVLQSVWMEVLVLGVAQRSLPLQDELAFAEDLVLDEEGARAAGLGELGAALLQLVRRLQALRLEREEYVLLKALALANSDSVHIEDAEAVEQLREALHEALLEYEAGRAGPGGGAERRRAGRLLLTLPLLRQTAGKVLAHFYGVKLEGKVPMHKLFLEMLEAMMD
Chain of Estrogen receptor (Homo sapiens) (P03372 whole entry, looked up, the tested form may be a part): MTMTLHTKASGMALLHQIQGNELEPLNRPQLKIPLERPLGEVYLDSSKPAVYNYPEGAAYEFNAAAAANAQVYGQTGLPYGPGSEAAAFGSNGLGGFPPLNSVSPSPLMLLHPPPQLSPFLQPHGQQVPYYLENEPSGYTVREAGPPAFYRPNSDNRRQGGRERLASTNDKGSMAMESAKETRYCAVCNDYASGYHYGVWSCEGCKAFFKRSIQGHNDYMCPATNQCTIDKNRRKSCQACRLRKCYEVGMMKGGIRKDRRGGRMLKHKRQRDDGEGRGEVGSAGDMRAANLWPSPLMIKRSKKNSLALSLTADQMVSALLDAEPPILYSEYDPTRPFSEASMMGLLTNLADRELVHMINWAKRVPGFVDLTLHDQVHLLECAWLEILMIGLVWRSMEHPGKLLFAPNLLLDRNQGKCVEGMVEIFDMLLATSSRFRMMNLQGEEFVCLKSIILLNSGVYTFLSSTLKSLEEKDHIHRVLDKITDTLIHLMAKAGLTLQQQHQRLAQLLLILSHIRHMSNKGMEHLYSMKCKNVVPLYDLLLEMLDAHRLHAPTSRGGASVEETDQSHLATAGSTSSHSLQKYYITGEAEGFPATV

Cc1cc(C)c(C)c(C)c1
not listed: [16] | [17] | [18] | [19] | [20]
inactive: all other assays above

O=C1CC2CC1C1CCCC21 (stereo not given)
active: [2] 40.8 µM
not listed: [9] | [12] | [15] | [19] | [20]
inactive: all other assays above

Cc1ccc(C(C)(C)C)cc1
not listed: [8] | [13] | [14] | [15] | [17]
inactive: all other assays above

COC(=O)/C=C/C(C)=C\C=C\C(C)=C\C=C\C=C(C)\C=C\C=C(C)\C=C\C(=O)O
active: [2] 60.8 µM
not listed: [9] | [12] | [13] | [14] | [17] | [20]
inactive: all other assays above

CC(=O)OC(C)C
active: [2] 100 µM
not listed: [12] | [13] | [14] | [15] | [16] | [20]
inactive: all other assays above

Nc1ncn([C@@H]2O[C@H](CO)[C@@H](O)[C@H]2O)c(=O)n1
active: [16] 0.975 µM
not listed: [9] | [13] | [14] | [20]
inactive: all other assays above

CC=CC(F)(F)C(F)(F)C(F)(F)F
not listed: [9] | [12] | [13] | [17] | [20]
inactive: all other assays above

COC(=O)c1ccccc1OC
not listed: [11] | [12] | [14] | [15] | [17] | [19] | [20]
inactive: all other assays above

CCCCCCCC/C=C\CCCCCCCC(=O)O
not listed: [8] | [12] | [13] | [15] | [19] | [20]
inactive: all other assays above

CCCCOCCOC(=O)COc1nc(Cl)c(Cl)cc1Cl
not listed: [9] | [11] | [12] | [13] | [14] | [15] | [19] | [20]
inactive: all other assays above

CN(C)c1ccc(C(=N)c2ccc(N(C)C)cc2)cc1
inactive: [3] | [5] | [6] | [7] | [9] | [10] | [11] | [17]
active: [1] 3.16 µM | [2] 5.82 µM | [4] 1.28 µM | [16] 9.76 µM | [19] 1.29 µM | [18] 1.21 µM

C=CC=CC=CCCCCC
active: [2] 6.94 µM
not listed: [8] | [12] | [14] | [15] | [20]
inactive: all other assays above

C(=CC=Nc1ccccc1)C=CNc1ccccc1
active: [2] 32.3 µM
not listed: [13] | [15] | [16]
inactive: all other assays above

Nc1ccc2cc3ccccc3cc2c1
active: [2] 13.2 µM | [17] 6.94 µM
not listed: [9] | [13] | [15] | [20]
inactive: all other assays above

Source: PubChem BioAssay (EPA / NIEHS)
